In PubChem BioAssay (EPA / NIEHS):
Results filed as inconclusive are left out. Calls of active or inactive are those of the source. The calls were made as follows: active = hit-call score of the fitted dose curve at least 0.9, where 1 is the maximum; inconclusive = response in the unintended direction; inactive = score below 0.9.

What follows are molecules tested on sulfotransferase (SULT2A), SULT2A1 (gene 6822) (assay: CLD_SULT2A_24hr: CellzDirect (CLD) Gene Expression Assay for sulfotransferase (SULT2A) at 24 hours (AID 2283694);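 as to AC50: potency for increased SULT2A1 mRNA level as induction over DMSO baseline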).
Summary of the method: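 mRNA is measured by qNPA: probe hybridisation, S1 nuclease digestion, chemiluminescence, in lysates from human primary hepatocytes harvested 24 h after daily dosing. Vehicle was 0.2% DMSO. Phase-contrast microscopy flagged cytotoxicity (yes/no).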

| Structure (SMILES) | outcome | AC50 |
| --- | --- | --- |
| CCCC1COC(Cn2cncn2)(c2ccc(Cl)cc2Cl)O1 (stereo unspecified) | inactive | – |
| CCOC(=O)CC(SP(=S)(OC)OC)C(=O)OCC (stereo unspecified) | inactive | – |
| N#Cc1nn(-c2c(Cl)cc(C(F)(F)F)cc2Cl)c(N)c1S(=O)C(F)(F)F (stereo unspecified) | – | 2.43 µM (active) |
| Cc1ccc(-c2c(Cl)nc(C#N)n2S(=O)(=O)N(C)C)cc1 | inactive | – |
| CCNc1nc(Cl)nc(NCC)n1 | inactive | – |
| CNC(=S)S | inactive | – |
| CCOP(=S)(OCC)SCn1c(=O)oc2cc(Cl)ccc21 | inactive | – |
| N#Cc1cc(Br)c(O)c(Br)c1 | inactive | – |
| OC(c1ccc(Cl)cc1)(c1cncnc1)c1ccccc1Cl (stereo unspecified) | inactive | – |
| CCCN(CCC)c1c([N+](=O)[O-])cc(S(N)(=O)=O)cc1[N+](=O)[O-] | – | 20 µM (active) |
| CCCCC(CC)COC(=O)c1ccccc1C(=O)OCC(CC)CCCC (stereo unspecified) | inactive | – |

Each molecule was assayed on ABC Transporter (ABCB11), ABCB11 (gene 8647) (assay: CLD_ABCB11_48hr: CellzDirect (CLD) Gene Expression Assay for ABC Transporter (ABCB11) at 48 hours (AID 2283697)).
Summary of the method: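 Induction of ABCB11 mRNA relative to 0.2% DMSO, measured at 48 h by qNPA chemiluminescence. Cultured human hepatocytes (two donors) received fresh dosing solutions at several concentrations on two consecutive days.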

| Structure (SMILES) | outcome |
| --- | --- |
| Oc1ccccc1-c1ccccc1 | inactive |
| CN(C)C(=S)SSC(=S)N(C)C | inactive |
| Cc1c(F)c(F)c(COC(=O)C2C(/C=C(\Cl)C(F)(F)F)C2(C)C)c(F)c1F (stereo unspecified) | inactive |
| CS/C(C)=N/OC(=O)N(C)SN(C)C(=O)O/N=C(\C)SC | inactive |
| COc1nc(NC(C)C)nc(NC(C)C)n1 | inactive |

Each molecule was assayed on Cytochrome P450 2B6 (Homo sapiens) (UniProt P20813) (assay: CLD_CYP2B6_48hr: CellzDirect (CLD) Gene Expression Assay for xenobiotic metabolism (CYP2B6) at 48 hours (AID 2283699);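 also: actives raise transcript level above DMSO so potency reflects induction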).
Summary of the method: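 CYP2B6 transcript induction, read by quantitative nuclease protection (S1 digestion, chemiluminescent detection) 48 h after dosing, is fitted upward against 0.2% DMSO. Cultured human liver primary cells, two donor preparations, received fresh chemical daily over multiple concentrations.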

| Structure (SMILES) | AC50 | outcome |
| --- | --- | --- |
| Oc1ccccc1-c1ccccc1 | 8.64 µM (active) | – |
| Fc1ccc(Oc2ccnc3cc(Cl)cc(Cl)c23)cc1 | – | inactive |
| CCCC1COC(Cn2cncn2)(c2ccc(Cl)cc2Cl)O1 (stereo unspecified) | 1.89 µM (active) | – |
| CCOC(=O)CC(SP(=S)(OC)OC)C(=O)OCC (stereo unspecified) | – | inactive |
| CNC(=O)ON=CC(C)(C)SC | – | inactive |
| CN(C)C(=S)SSC(=S)N(C)C | – | inactive |
| N#Cc1nn(-c2c(Cl)cc(C(F)(F)F)cc2Cl)c(N)c1S(=O)C(F)(F)F (stereo unspecified) | 1.9 µM (active) | – |
| CON(C)C(=O)Nc1ccc(Cl)c(Cl)c1 | 1.31 µM (active) | – |
| CCNc1nc(Cl)nc(NCC)n1 | 6.18 µM (active) | – |
| O=C(Nc1ccccc1)Nc1ccnc(Cl)c1 | 6.77 µM (active) | – |
| CCOP(=S)(OCC)SCn1c(=O)oc2cc(Cl)ccc21 | 1.06 µM (active) | – |
| Cc1c(F)c(F)c(COC(=O)C2C(/C=C(\Cl)C(F)(F)F)C2(C)C)c(F)c1F (stereo unspecified) | 4.39 µM (active) | – |
| CC(C)C1(C)N=C(c2nc3ccccc3cc2C(=O)O)NC1=O (stereo unspecified) | 0.000357 µM (active) | – |
| CC(Oc1ccc(Cl)cc1Cl)C(=O)O (stereo unspecified) | – | inactive |
| COc1nc(NC(C)C)nc(NC(C)C)n1 | 5.98 µM (active) | – |
| CC1=C(C(=O)Nc2ccccc2)SCCO1 | 20 µM (active) | – |
| OC(c1ccc(Cl)cc1)(c1cncnc1)c1ccccc1Cl (stereo unspecified) | 0.483 µM (active) | – |
| Cc1cc(Cl)ccc1OCC(=O)O | – | inactive |
| CCCCC(CC)COC(=O)c1ccccc1C(=O)OCC(CC)CCCC (stereo unspecified) | – | inactive |
| C=CCC1=C(C)C(OC(=O)C2C(C=C(C)C)C2(C)C)CC1=O (stereo unspecified) | 12.8 µM (active) | – |
